Our source for the binding signal values is paper PMC11006913.

What all share (assay): PBM; 200 nM protein, PBS
What all share (conditions): dsDNA, one strand shown

In test [1] the target is HOXB4 (Homo sapiens, UniProt P17483 148-234).
Test [2] concerns the target T1, VENTX (Homo sapiens, UniProt O95231 78-163, R121Q).
T1 sequence: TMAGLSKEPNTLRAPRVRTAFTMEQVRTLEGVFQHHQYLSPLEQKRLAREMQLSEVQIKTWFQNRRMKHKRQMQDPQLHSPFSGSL

The next test addresses ALX4 (Homo sapiens, UniProt Q9H161 200-286).
For test [3], the target named is T2, PAX4 (Homo sapiens, UniProt O43316 9-242, R200K).
T2 sequence: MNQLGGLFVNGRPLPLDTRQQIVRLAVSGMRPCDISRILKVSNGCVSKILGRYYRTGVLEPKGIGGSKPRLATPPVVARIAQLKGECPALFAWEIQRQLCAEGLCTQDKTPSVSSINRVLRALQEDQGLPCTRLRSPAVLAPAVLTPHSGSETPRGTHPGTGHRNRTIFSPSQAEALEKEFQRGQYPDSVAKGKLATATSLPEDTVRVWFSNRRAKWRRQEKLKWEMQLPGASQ

In test [4] the target is PRRX1 (Homo sapiens, UniProt P54821 80-166, F113S).
PRRX1 (Homo sapiens, UniProt P54821 80-166, F113S), sequence (P54821 80-166 F113S): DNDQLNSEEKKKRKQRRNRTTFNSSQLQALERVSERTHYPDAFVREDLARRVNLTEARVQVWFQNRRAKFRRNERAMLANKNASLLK
In test [5] the target is T3, VENTX (Homo sapiens, UniProt O95231 78-163, Y115F).
T3 sequence: T1 sequence with Y38F, Q44R

For test [6], the target named is T4, PAX4 (Homo sapiens, UniProt O43316 9-242).
T4 sequence: T2 sequence with K192R

In test [7] the target is HOXA2 (Homo sapiens, UniProt O43364 129-215, R185T).
HOXA2 (Homo sapiens, UniProt O43364 129-215, R185T), sequence (O43364 129-215 R185T): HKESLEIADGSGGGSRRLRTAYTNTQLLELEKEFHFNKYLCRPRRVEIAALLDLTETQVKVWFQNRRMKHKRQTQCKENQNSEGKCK
Test [8] deals with HOXA4 (Homo sapiens, UniProt Q00056 201-287, R217L).
HOXA4 (Homo sapiens, UniProt Q00056 201-287, R217L), sequence (Q00056 201-287 R217L): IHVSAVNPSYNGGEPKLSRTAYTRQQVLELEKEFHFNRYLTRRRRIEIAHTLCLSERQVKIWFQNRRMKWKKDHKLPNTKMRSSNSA
The target of test [9] is HOXB4 (Homo sapiens, UniProt P17483 148-234, V174I).
HOXB4 (Homo sapiens, UniProt P17483 148-234, V174I), sequence (P17483 148-234 V174I): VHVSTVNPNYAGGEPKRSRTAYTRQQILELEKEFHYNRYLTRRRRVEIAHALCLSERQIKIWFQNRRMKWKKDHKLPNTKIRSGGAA
For test [10], the target named is T5, PAX4 (Homo sapiens, UniProt O43316 9-242, R200Q).
T5 sequence: T2 sequence with K192Q

In test [11] the target is HOXA2 (Homo sapiens, UniProt O43364 129-215, R185K).
HOXA2 (Homo sapiens, UniProt O43364 129-215, R185K), sequence (O43364 129-215 R185K): as the sequence (O43364 129-215 R185T) above, with T57K counted along it
Test [12] has as its target T6, PAX4 (Homo sapiens, UniProt O43316 9-242, F177V).
T6 sequence: T2 sequence with F169V, K192R

The target of test [13] is MSX2 (Homo sapiens, UniProt P35548 130-214).
MSX2 (Homo sapiens, UniProt P35548 130-214), sequence (P35548 130-214): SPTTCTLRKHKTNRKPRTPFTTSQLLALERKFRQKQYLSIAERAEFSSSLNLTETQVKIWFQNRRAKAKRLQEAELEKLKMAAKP
In test [14] the target is T7, PAX4 (Homo sapiens, UniProt O43316 9-242, F177Y).
T7 sequence: T2 sequence with F169Y, K192R

The target in test [15] is MSX2 (Homo sapiens, UniProt P35548 130-214, F161Y).
MSX2 (Homo sapiens, UniProt P35548 130-214, F161Y), sequence (P35548 130-214 F161Y): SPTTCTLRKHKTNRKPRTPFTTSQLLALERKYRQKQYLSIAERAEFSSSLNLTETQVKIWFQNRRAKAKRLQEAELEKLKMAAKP
For test [16], the target named is VAX1 (Homo sapiens, UniProt Q5SQQ9 86-172, T142I).
VAX1 (Homo sapiens, UniProt Q5SQQ9 86-172, T142I), sequence (Q5SQQ9 86-172 T142I): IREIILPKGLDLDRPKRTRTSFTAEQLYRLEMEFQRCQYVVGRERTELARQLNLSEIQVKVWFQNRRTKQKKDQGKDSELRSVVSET
Test [17] deals with HOXA4 (Homo sapiens, UniProt Q00056 201-287, W262F).
HOXA4 (Homo sapiens, UniProt Q00056 201-287, W262F), sequence (Q00056 201-287 W262F): as the sequence (Q00056 201-287 R217L) above, with L17R, W62F counted along it
Test [18] addresses PRRX1 (Homo sapiens, UniProt P54821 80-166).
Test [19] has as its target VAX1 (Homo sapiens, UniProt Q5SQQ9 86-172, K157R).

Numbering of substitutions follows the chain as printed.

PRRX1 (Homo sapiens, UniProt P54821 80-166), sequence (P54821 80-166): as the sequence (P54821 80-166 F113S) above, with S34F counted along it
ALX4, sequence (Q9H161 200-286): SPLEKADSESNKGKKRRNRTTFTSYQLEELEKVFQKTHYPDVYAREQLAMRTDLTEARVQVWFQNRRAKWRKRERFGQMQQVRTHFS
VAX1 (Homo sapiens, UniProt Q5SQQ9 86-172, K157R), sequence (Q5SQQ9 86-172 K157R): as the sequence (Q5SQQ9 86-172 T142I) above, with I57T, K72R counted along it
HOXB4 (Homo sapiens, UniProt P17483 148-234), sequence (P17483 148-234): as the sequence (P17483 148-234 V174I) above, with I27V counted along it

For TAATTACA, the binding signal in the test with HOXB4 [1] was 13.6 upbm affinity estimate (log intensity, higher = more binding, comparable within an allelic series); in the test with VENTX [2], 12.2 upbm affinity estimate (log intensity, higher = more binding, comparable within an allelic series); with ALX4, 14.2 upbm affinity estimate (log intensity, higher = more binding, comparable within an allelic series); with PAX4 [3], 11.9 upbm affinity estimate (log intensity, higher = more binding, comparable within an allelic series); with PRRX1 [4], 11.6 upbm affinity estimate (log intensity, higher = more binding, comparable within an allelic series); in the test with VENTX [5] it was 12.2 upbm affinity estimate (log intensity, higher = more binding, comparable within an allelic series). The binding signal was 12.4 upbm affinity estimate (log intensity, higher = more binding, comparable within an allelic series) with PAX4 [6]; 13.9 upbm affinity estimate (log intensity, higher = more binding, comparable within an allelic series) with HOXA2 [7]; 12.9 upbm affinity estimate (log intensity, higher = more binding, comparable within an allelic series) with HOXA4 [8]; 14.4 upbm affinity estimate (log intensity, higher = more binding, comparable within an allelic series) with HOXB4 [9]; 12.3 upbm affinity estimate (log intensity, higher = more binding, comparable within an allelic series) with PAX4 [10]; 14 upbm affinity estimate (log intensity, higher = more binding, comparable within an allelic series) with HOXA2 [11]. For the same sequence, the binding signal is 10.8 upbm affinity estimate (log intensity, higher = more binding, comparable within an allelic series) with PAX4 [12]; 14.1 upbm affinity estimate (log intensity, higher = more binding, comparable within an allelic series) with MSX2 [13]; 11.2 upbm affinity estimate (log intensity, higher = more binding, comparable within an allelic series) with PAX4 [14]; 13.7 upbm affinity estimate (log intensity, higher = more binding, comparable within an allelic series) with MSX2 [15]; 13.6 upbm affinity estimate (log intensity, higher = more binding, comparable within an allelic series) with VAX1 [16]; 12.3 upbm affinity estimate (log intensity, higher = more binding, comparable within an allelic series) with HOXA4 [17]. The binding signal in the test with PRRX1 [18] was 13.5 upbm affinity estimate (log intensity, higher = more binding, comparable within an allelic series); with VAX1 [19], 13.6 upbm affinity estimate (log intensity, higher = more binding, comparable within an allelic series).
In the case of ATAATTAC, the binding signal with HOXB4 [1] is 13.5 upbm affinity estimate (log intensity, higher = more binding, comparable within an allelic series); with VENTX [2], 12.1 upbm affinity estimate (log intensity, higher = more binding, comparable within an allelic series); in the test with ALX4 it was 14 upbm affinity estimate (log intensity, higher = more binding, comparable within an allelic series); with PAX4 [3], 11.8 upbm affinity estimate (log intensity, higher = more binding, comparable within an allelic series); in the test with PRRX1 [4], 11.6 upbm affinity estimate (log intensity, higher = more binding, comparable within an allelic series); with VENTX [5], 12 upbm affinity estimate (log intensity, higher = more binding, comparable within an allelic series). Moreover, the binding signal was 12.3 upbm affinity estimate (log intensity, higher = more binding, comparable within an allelic series) with PAX4 [6]; 13.7 upbm affinity estimate (log intensity, higher = more binding, comparable within an allelic series) with HOXA2 [7]; 12.8 upbm affinity estimate (log intensity, higher = more binding, comparable within an allelic series) in the test with HOXA4 [8]; 14.2 upbm affinity estimate (log intensity, higher = more binding, comparable within an allelic series) with HOXB4 [9]; 12.3 upbm affinity estimate (log intensity, higher = more binding, comparable within an allelic series) with PAX4 [10]; 13.9 upbm affinity estimate (log intensity, higher = more binding, comparable within an allelic series) in the test with HOXA2 [11]. Further, the binding signal is 10.8 upbm affinity estimate (log intensity, higher = more binding, comparable within an allelic series) with PAX4 [12]; 14 upbm affinity estimate (log intensity, higher = more binding, comparable within an allelic series) with MSX2 [13]; 11.2 upbm affinity estimate (log intensity, higher = more binding, comparable within an allelic series) with PAX4 [14]; 13.7 upbm affinity estimate (log intensity, higher = more binding, comparable within an allelic series) with MSX2 [15]; 13.4 upbm affinity estimate (log intensity, higher = more binding, comparable within an allelic series) in the test with VAX1 [16]; 12.2 upbm affinity estimate (log intensity, higher = more binding, comparable within an allelic series) in the test with HOXA4 [17]. Also, the binding signal in the test with PRRX1 [18] is 13.5 upbm affinity estimate (log intensity, higher = more binding, comparable within an allelic series); with VAX1 [19] it was 13.5 upbm affinity estimate (log intensity, higher = more binding, comparable within an allelic series).
Take ATAATTAA: the binding signal is 13.6 upbm affinity estimate (log intensity, higher = more binding, comparable within an allelic series) in the test with HOXB4 [1]; 12.1 upbm affinity estimate (log intensity, higher = more binding, comparable within an allelic series) with VENTX [2]; 14.5 upbm affinity estimate (log intensity, higher = more binding, comparable within an allelic series) with ALX4; 11.9 upbm affinity estimate (log intensity, higher = more binding, comparable within an allelic series) in the test with PAX4 [3]; 12 upbm affinity estimate (log intensity, higher = more binding, comparable within an allelic series) in the test with PRRX1 [4]; 12 upbm affinity estimate (log intensity, higher = more binding, comparable within an allelic series) with VENTX [5]. Further, the binding signal is 12.4 upbm affinity estimate (log intensity, higher = more binding, comparable within an allelic series) with PAX4 [6]; 13.6 upbm affinity estimate (log intensity, higher = more binding, comparable within an allelic series) with HOXA2 [7]; 13 upbm affinity estimate (log intensity, higher = more binding, comparable within an allelic series) with HOXA4 [8]; 14.4 upbm affinity estimate (log intensity, higher = more binding, comparable within an allelic series) in the test with HOXB4 [9]; 12.3 upbm affinity estimate (log intensity, higher = more binding, comparable within an allelic series) with PAX4 [10]; 13.7 upbm affinity estimate (log intensity, higher = more binding, comparable within an allelic series) in the test with HOXA2 [11]. In addition, the binding signal with PAX4 [12] is 10.8 upbm affinity estimate (log intensity, higher = more binding, comparable within an allelic series); with MSX2 [13], 13.9 upbm affinity estimate (log intensity, higher = more binding, comparable within an allelic series); in the test with PAX4 [14], 11.2 upbm affinity estimate (log intensity, higher = more binding, comparable within an allelic series); with MSX2 [15] it was 13.5 upbm affinity estimate (log intensity, higher = more binding, comparable within an allelic series); with VAX1 [16], 13.7 upbm affinity estimate (log intensity, higher = more binding, comparable within an allelic series); in the test with HOXA4 [17], 12.6 upbm affinity estimate (log intensity, higher = more binding, comparable within an allelic series). Besides, the binding signal in the test with PRRX1 [18] is 13.7 upbm affinity estimate (log intensity, higher = more binding, comparable within an allelic series); with VAX1 [19], 13.5 upbm affinity estimate (log intensity, higher = more binding, comparable within an allelic series).
Regarding GATAATTA, the binding signal in the test with HOXB4 [1] is 13.8 upbm affinity estimate (log intensity, higher = more binding, comparable within an allelic series); with VENTX [2], 12.5 upbm affinity estimate (log intensity, higher = more binding, comparable within an allelic series); with ALX4, 14.4 upbm affinity estimate (log intensity, higher = more binding, comparable within an allelic series); with PAX4 [3], 12 upbm affinity estimate (log intensity, higher = more binding, comparable within an allelic series); with PRRX1 [4] it was 12 upbm affinity estimate (log intensity, higher = more binding, comparable within an allelic series); with VENTX [5], 12.3 upbm affinity estimate (log intensity, higher = more binding, comparable within an allelic series). Further, the binding signal is 12.6 upbm affinity estimate (log intensity, higher = more binding, comparable within an allelic series) with PAX4 [6]; 13.9 upbm affinity estimate (log intensity, higher = more binding, comparable within an allelic series) with HOXA2 [7]; 13.1 upbm affinity estimate (log intensity, higher = more binding, comparable within an allelic series) with HOXA4 [8]; 14.5 upbm affinity estimate (log intensity, higher = more binding, comparable within an allelic series) with HOXB4 [9]; 12.4 upbm affinity estimate (log intensity, higher = more binding, comparable within an allelic series) with PAX4 [10]; 13.8 upbm affinity estimate (log intensity, higher = more binding, comparable within an allelic series) with HOXA2 [11]. Moreover, the binding signal with PAX4 [12] is 10.8 upbm affinity estimate (log intensity, higher = more binding, comparable within an allelic series); with MSX2 [13] it was 14.1 upbm affinity estimate (log intensity, higher = more binding, comparable within an allelic series); in the test with PAX4 [14] it was 11.3 upbm affinity estimate (log intensity, higher = more binding, comparable within an allelic series); with MSX2 [15], 13.7 upbm affinity estimate (log intensity, higher = more binding, comparable within an allelic series); in the test with VAX1 [16] it was 13.8 upbm affinity estimate (log intensity, higher = more binding, comparable within an allelic series); with HOXA4 [17], 12.6 upbm affinity estimate (log intensity, higher = more binding, comparable within an allelic series). Moreover, the binding signal was 13.7 upbm affinity estimate (log intensity, higher = more binding, comparable within an allelic series) with PRRX1 [18] and 13.7 upbm affinity estimate (log intensity, higher = more binding, comparable within an allelic series) with VAX1 [19].
